Screening data (PubChem BioAssay)
AHR activator: activates the human aryl hydrocarbon receptor | activation, % at 5 µM | P35869 | hit rate 2.5% among 320,000 | AHR-responsive luciferase reporter cells, luminescence; in the data active = activation above about 47%;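 also: 0% = vehicle wells and 100% = reference agonist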
FXN GAA850 act: increases GAA850 frataxin promoter reporter activity; hit rate 0.56% among 360,000; activation, % at 6 µM; HEK293 lucGAA850 FXN promoter luciferase reporter, 24 h; percent of 10 µM SAHA response;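 active = activation above the average of all compounds screened plus 3 SD, cutoff fixed separately per campaign, cut at about 7.5% in these data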;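 also: 0% = DMSO wells and 100% = 10 µM SAHA wells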
NR0B1 inh: inhibitors of human orphan nuclear receptor DAX1 (NR0B1); P51843; HEK293 Gal4-DAX1 luciferase reporter, luminescence; inhibition, % at 6.75 µM; hit rate 0.99% among 340,000;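 active = inhibition above the mean over all tested compounds plus 3 SD, cut at about 4.2% in these data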;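 also: 0% = DAX1-transfected cells with DMSO and 100% = empty-vector control cells with DMSO; inhibition shows as a rise in luminescence from relieved DAX1 repression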
Target sequence (P51843 207-470 limits assumed): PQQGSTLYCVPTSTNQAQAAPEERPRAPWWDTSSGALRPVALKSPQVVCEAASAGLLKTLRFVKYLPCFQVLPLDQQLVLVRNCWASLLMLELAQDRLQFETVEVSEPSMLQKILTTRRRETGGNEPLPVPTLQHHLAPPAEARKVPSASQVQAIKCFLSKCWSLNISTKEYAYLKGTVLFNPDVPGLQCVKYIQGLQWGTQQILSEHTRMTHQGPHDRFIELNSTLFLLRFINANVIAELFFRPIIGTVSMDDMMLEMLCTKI
HSF1 activator: increases HSF-1 driven luciferase reporter signal; NIH3T3-HGL HSF-1 luciferase reporter, MG132, 8 h; 100% = twice DMSO control signal; activation, % at 9 µM; hit rate 1.7% among 300,000;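 active = mean replicate activation of at least 50% with a set share of replicates each reaching 50%; inconclusive = only one of those two conditions met; inactive = mean below 50% and too few replicates reaching it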;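 also: 0% = median of the neutral control wells and 100% = twice that signal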
HSF1 inhib: HSF1 inhibition | NIH3T3-HGL HSE-luciferase, MG132-induced, luminescence 8 h; stronger effect = lower value | activity change, negative = inhibition, % at 7.5 µM (by protocol) | hit rate 0.77% among 300,000 | AID 2098;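 active = more than half of replicate wells show activity change below -50%, luminescence cut by over half; inconclusive = some wells, but at most half, below -50%; inactive = no replicate well below -50%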;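 also: luciferase reports HSF-1 transcriptional activity via heat shock element; 0% = median of DMSO wells and -100% = zero luminescence signal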
AHR act cf: confirmation of human aryl hydrocarbon receptor activators. shares compounds with AHR activator. human cells, AHR-responsive luciferase reporter, luminescence. activation, % at 9 µM. hit rate 87% among 2,300. AID 2845; in the data active = activation above about 49%;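 also: HepG2 hepatoma cells carrying a DRE-driven firefly luciferase reporter; 0% = vehicle wells and 100% = reference agonist wells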
PXR counter: activates human PXR in AHR activator counter-screen. shares compounds with AHR activator. cell-based PXR reporter, luciferase luminescence. activation, % at 11.6 µM. hit rate 88% among 2,300. AID 434939; in the data active = activation above about 11%;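 also: human hepatoma DPX-2 cells expressing full-length human PXR; 0% = DMSO and 100% = reference agonist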
Numbers without * were called inactive; ? = inconclusive; . = no result shown. Hits are enriched below; roughly 5.4% of the tested compounds scored in any of these assays.

SMILES	AHR activator	FXN GAA850 act	NR0B1 inh	HSF1 activator	HSF1 inhib	AHR act cf	PXR counter
O=C(Nc1ccc(F)cc1)c1ccc2nsnc2c1	96*	5	-1	2	9	124*	26*
COc1ccc(/C=N/NC(=O)c2cccc(NC(=O)c3ccc(F)cc3)c2)c(C(=O)O)c1OC	106*	6	0	11	9	93*	.
CC(NC(=O)NC(=O)c1cccc(Cl)c1)c1ccccc1 (stereo unspecified)	6	2	0	-3	-2	.	.
CC1=NN(C(N)=S)C(=O)C1N=Nc1cccc(C(=O)O)c1 (stereo unspecified)	.	0	-2	-16	-11	.	.
COc1ccc(-c2cn(-c3ccccc3)c(=S)[nH]2)cc1OC	43	2	4	45	24	.	.
COc1ccc(C(=O)OCC(=O)c2c[nH]c3ccccc23)cc1OC	32	5	0	.	.	.	.
CN(c1ccccc1)S(=O)(=O)c1cccc(C(=O)NCC(c2cccs2)N2CCOCC2)c1 (stereo unspecified)	.	0	0	.	.	.	.
N#C/C(=C\c1ccc(Sc2ccccc2)o1)c1nc2ccccc2[nH]1	145*	5	0	37	35	122*	151*
CC(=O)Nc1ccc(S(=O)(=O)Nc2ccc3c(c2)OCCO3)cc1Cl	1	0	.	3	-1	.	.
O=C1Nc2ccccc2C1c1ncc(C(F)(F)F)cc1Cl (stereo unspecified)	90*	2	0	9	6	30	21*
COc1ccc(Cc2nnc(NC(=O)c3ccccc3C)s2)cc1	0	1	-2	-11	-5	.	.
Cc1cccc(NC2=C(NC(=O)c3ccccc3)C(=O)c3ccccc3C2=O)c1	106*	-3	1	36	12	103*	124*
CCn1ncc(Br)c1C(=O)Nc1ccc(OC(F)(F)F)cc1	96*	2	2	8	3	91*	20*
CCOc1cccc(/C=C/c2ccc3cccc(O)c3n2)c1O	96*	3	2	3	12	109*	8
C#Cc1ccc(C(=O)Nc2cc(C(N)=O)ccc2N2CCOCC2)cc1	80*	-5	0	1	1	72*	12*
COc1cccc(C(=O)Nc2ccc3c(c2)OCO3)c1OC	103*	2	1	11	17	54*	70*
COc1cc2nc3c4ccccc4n(CC#N)c3nc2cc1OC	.	.	.	18	0	.	.
CN(C(=O)c1ccc(NC(=O)Cc2ccc([N+](=O)[O-])cc2)cc1)C1CC1	1	3	0	.	.	.	.
Cc1cccc(Nc2nc(C)cc(C)c2C#N)c1	32	1	0	-4	0	.	.
CCCN1C(=O)c2cc(C(=O)Nc3ccc(OC)cc3OC)ccc2C1Nc1ccc(OC)cc1OC (stereo unspecified)	107*	3	-1	1	1	79*	64*
O=C1CCC(C(=O)N2CCCO2)CN1Cc1cccc(C(F)(F)F)c1 (stereo unspecified)	.	3	0	28	14	.	.
Brc1ccc(-c2nnc(-c3ccccc3)c(N3CCSCC3)n2)cc1	123*	1	2	126*	78	93*	75*
Cc1cc2nc(NC(=O)C3(C)CCCN(C(C)C)C3)[nH]c2cc1C (stereo unspecified)	.	2	.	.	.	.	.
O=c1[nH]c(CN2CCc3ccccc3C2)nc2ccccc12	85*	3	1	24	18	100*	67*
COc1ccc(NC2CCCN(C(=O)CCN3Cc4ccccc4C3=O)C2)cc1 (stereo unspecified)	0	0	0	1	0	.	.
SMILES	AHR activator	FXN GAA850 act	NR0B1 inh	HSF1 activator	HSF1 inhib	AHR act cf	PXR counter
COc1ccc(NC(=O)c2ccc3nc(C)sc3c2)cc1	-10	4	2	-50	-44	.	.
Cc1cccc(Nc2nc3ccccc3s2)c1C	101*	5	1	125*	58	50*	72*
Cc1cc(Nc2ccc(Cl)cc2)n2nnnc2n1	143*	-1	-1	22	3	91*	14*
O=[N+]([O-])c1cccc(NC(=S)N2CCc3ccccc3C2)c1	105*	1	1	46	16	92*	54*
COc1ccccc1CNC(=O)CCCNC(=O)Cn1cnc2sc(C)c(C)c2c1=O	-1	0	0	-5	-4	.	.
CC1CCN(c2ccccc2NC(=S)NC(=O)c2ccc(-c3cccc([N+](=O)[O-])c3)o2)CC1	1	-1	1	3	-4	.	.
O=c1c2ccccc2nc(/C=C/c2cccc([N+](=O)[O-])c2)n1CCO	106*	1	2	10	-4	69*	21*
Cc1nnc(Nc2ccc(F)cc2)c2ccccc12	42	2	0	-4	3	.	.
COc1cccc(C(=O)Nc2ccc3[nH]ncc3c2)c1OC	92*	1	0	18	12	68*	12*
COc1ccc(-c2ccc(C(=O)Nc3cccc(C(F)(F)F)c3)c3occc23)c(C)c1	.	-2	.	.	.	.	.
Cc1ccc(C)c(NC(=O)c2nc(Cl)ccc2Cl)c1	81*	2	1	7	11	106*	112*
Clc1cccc(-c2nc(-c3ccccn3)no2)c1	104*	-4	-5	32	13	41	-2
COC(=O)c1c(NC(=O)CSc2nnc3ccccn23)sc2c1CCC2	6	0	0	-2	2	.	.
Cc1csc(NC(=O)CSc2ccc3nnc(-c4ccncc4)n3n2)n1	92*	1	-2	-12	-4	65*	.
O=C(NCc1cccnc1)c1cnc2sccn2c1=O	81*	2	0	9	-4	40	4
O=C(O)c1cnn(-c2nc(-c3cccc(F)c3)cs2)c1C(F)(F)F	10	1	1	-12	-1	.	.
CCOc1ncccc1C(=O)Nc1ccc2c(c1)OCO2	110*	1	-1	-2	-1	130*	32*
Cc1ccccc1S(=O)(=O)N1CCN(C)CC1	1	1	0	1	2	.	.
S=c1[nH]c(-c2ccccc2)cn1-c1ccccc1	36	3	4	42	31	.	.
Cc1c(Cl)cccc1NC(=O)NN1CCN(C)CC1	.	2	0	31	3	.	.
COc1ccc(CCNC(=O)c2cnc3scc(C)n3c2=O)cc1OC	105*	2	0	-14	-11	94*	40*
O=C(NCc1ccncc1)Nc1cc(Cl)ccc1Cl	97*	0	-1	10	-10	63*	26*
COc1ccc(C(=O)c2oc3ccccc3c2N)cc1	82*	6	0	14	7	133*	12*
O=C(Nc1ccc(Br)cc1)c1cccc(S(=O)(=O)Nc2cnc3ccccc3c2)c1	83*	0	-3	-6	2	75*	12*
